This is a sample that favours compounds with a hit; in the whole collection about 6.3% have one here.
Abs 340nm: compound absorbs light at 340 nm; compound absorbance at 340 nm, fold over control; 65,000 tested, under 10 active; AID 708; fold change at 10 µM;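 active means at 10 µM dose, initial 340 nm absorbance at least 2 fold that of control wells; inactive means change under 2 fold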;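 further: initial absorbance extrapolated from kinetic A340 decline of NADH oxidation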
Autofluor 339: intrinsic fluorescence of library compounds, ex339/em460 – biochemical, MLSMR library, data from DPM-DC assay, artefact control, profiling panel; compound autofluorescence, ex339/em460 nm, NADH buffer; stronger effect = higher value; 1 = no-compound wells, NADH background; fluorescence fold increase at 10 µM; 65,000 tested, 5.5% active; AID 709;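 active means at 10 µM, mean starting fluorescence two-fold or more over control wells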;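 further: signal is the first read of a kinetic run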
Spn MK inh: blocks S. pneumoniae mevalonate kinase. purified MK, PK/LDH-coupled NADH absorbance 340 nm. inhibition, % at 10 µM. 65,000 tested, 0.48% active;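 active means ranked among the strongest by inhibition in the single 10 µM screen, a fixed top-ranked set picked for dose follow-up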
Spn PMK inh: S. pneumoniae PMK inhibition; purified PMK, PK/LDH-coupled NADH absorbance 340 nm; inhibition, % at 10 µM; 65,000 tested, 0.49% active;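 active means top-ranked compounds by inhibition in the single 10 µM screen, taking a fixed number of the strongest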
Spn DPM-DC inh: S. pneumoniae DPM-DC inhibition; purified DPM-DC, PK/LDH coupled NADH fluorescence; calls only at 10 µM; 65,000 tested, 0.49% active; AID 556;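 active means the 320 compounds with the highest percent inhibition in the single-dose primary screen, excluding strongly autofluorescent ones, cut at about 32% in these data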;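 further: kinetic rate of NADH fluorescence loss reporting ADP formed by the decarboxylase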
NADH enzymes: inhibitors of enzymes used to reach an NAD/NADH endpoint; IC50, µM (doses to about 10 µM); coupled PK/LDH NADH assays, four targets; AID 774; 65,000 tested, 0.02% active;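 active means single-dose screening hits from any of four coupled enzyme assays that gave an IC50 when retested across doses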;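 further: the DPM-DC format reads NADH fluorescence rather than 340 nm absorbance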
Large screens that a line does not name were inactive; [ ] = dose if it differs, or a comment.

CCN1CCCC1Cn1cnc2c([nH]c3ccc(C)cc32)c1=O (configuration not stated)	Autofluor 339 2.3 (not shown: Spn DPM-DC inh)
O=c1[nH]c(N2CCc3ccccc3C2)nc2c1CCCC2	none
COCC(=O)N(Cc1cc2cc(OC)ccc2[nH]c1=O)c1ccccc1OC	Autofluor 339 2.65
COC(=O)CSc1nc(-c2ccccc2)cc(-c2ccco2)c1C#N	none
CNc1oc(-c2ccccc2Cl)nc1C#N	none
CCOc1ccc2nc3ccc4[nH]onc4c3c2c1	Autofluor 339 2.3 (not shown: Spn DPM-DC inh)
Cc1cc(OCc2nn[nH]n2)c2c(C)c(CC(=O)O)c(=O)oc2c1	Autofluor 339 3.86 (not shown: Spn DPM-DC inh)
COc1cc2c(cc1OC)/C(=C/C(=O)N1CCOCC1)NC(C)(C)C2	Autofluor 339 2.5, Spn DPM-DC inh active
CCOC(=O)N1CCN(C(=O)c2cc(-c3ccc(OCC)cc3)nc3ccccc23)CC1	Autofluor 339 5.2 (not shown: Spn DPM-DC inh)
CCOC(=O)C1CCN(S(=O)(=O)c2cccc(-c3csc(C)n3)c2)CC1	none
CCOC(=O)c1cnn2c(C(F)(F)F)cc(-c3cn(C)nc3C)nc12	Autofluor 339 3.7 (not shown: Spn DPM-DC inh)
O=c1oc2ccc3ccccc3c2cc1-c1nnc(-c2ccccc2)o1	Autofluor 339 4.3 (not shown: Spn DPM-DC inh)
O=C1COc2ccc(C(=O)CSc3nnc(Cc4cccs4)n3-c3ccccc3)cc2N1	none
CCc1cc2c(=O)c(-c3cscn3)coc2c(CN(C)C)c1O	Autofluor 339 2.33 (not shown: Spn DPM-DC inh)
Cc1[nH]c2ccc(Br)cc2c(=O)c1CN1CCCCC1	none
CCCCn1ccc(=O)c2c(C(F)(F)F)nccc21	none
CCN(C1CCCCC1)S(=O)(=O)c1cn(C)c(=O)n(C)c1=O	none
N#Cc1c(NC(=O)COC(=O)C2CC3C=CC2C3)oc(-c2ccccc2)c1-c1ccccc1 (configuration not stated)	none
c1ccc2c(c1)nc(N1CCOCC1)c1c3ccccc3[nH]c21	Autofluor 339 3.6 (not shown: Spn DPM-DC inh)
Cc1cc(C(F)F)n2ncc(C(=O)NCc3ccccc3C(F)(F)F)c2n1	none
COc1cccc2sc(=NC(=O)c3ccc(S(=O)(=O)N4CCOCC4)cc3)n(C)c12	Autofluor 339 3.07
Cc1c(NC(=O)CSc2nnc3sc4ccccc4n23)c(=O)n(-c2ccccc2)n1C	none
CCOc1ccc(C2CC(=O)NC(SCC(=O)OC)=C2C#N)cc1 (configuration not stated)	none
CCOC(=O)c1oc2nc(C(C)C)c3c(c2c1N)CC(C)(C)OC3	Autofluor 339 3.79 (not shown: Spn DPM-DC inh)
O=C(CSc1nnc2ccccn12)NCc1cccs1	none
Cc1ccc2c(c1)c1c(n2CC(O)Cn2c(C)nc3ccccc32)/C(=N\O)CCC1 (configuration not stated)	none
c1nc(NC2CCCC2)c2[nH]cnc2n1	none
COc1ccccc1-c1nc(C#N)c(N2CCN(C(c3ccccc3)c3ccccc3)CC2)o1	Autofluor 339 3.9 (not shown: Spn DPM-DC inh)
Fc1cc2nc(-c3ccncc3)[nH]c2cc1F	Autofluor 339 2.17 (not shown: Spn DPM-DC inh)
CCN(CC)C(=O)C1CCCN(Cc2ccccc2F)C1 (configuration not stated)	none
COC(=O)c1cc2nc(-c3ccc(OC)cc3)cc(C(F)(F)F)n2n1	Autofluor 339 2.19 (not shown: Spn DPM-DC inh)
Cc1ccc(CCN2CC(C(=O)NCCCN3CCOCC3)CC2=O)cc1 (configuration not stated)	none
CCc1cc2c(=O)c(-c3nc4ccccc4n3C)coc2c(CN2CCN(C)CC2)c1O	Autofluor 339 2.6
O=C(CSc1nnc(-c2ccc(Cl)s2)o1)N1CCc2ccccc21	Autofluor 339 2.05
Cc1nnc(SCC(=O)n2c3c(c4ccccc42)CCCC3)s1	none
O=C(Nc1cccc2nsnc12)c1ccc(F)cc1	none
COc1cccc(CN2CCN(CC(=O)Nc3ccccc3Cl)CC2)c1	none
Nc1nc(N2CCCCC2)nc2ccccc12	Autofluor 339 3.9 (not shown: Spn DPM-DC inh)
COc1c(N2CCNC(C)C2)c(F)cc2c(=O)c(C(=O)O)cn(C3CC3)c12 (configuration not stated)	Autofluor 339 3.85 (not shown: Spn DPM-DC inh)
COc1cccc(N2CC(O)Cn3c2nc2c3c(=O)n(CCCc3ccccc3)c(=O)n2C)c1 (configuration not stated)	none
Cc1ccc2[nH]c(-c3ccccc3)cc(=O)c2c1	Autofluor 339 2.2 (not shown: Spn DPM-DC inh)
COc1ccc2c(c1)c1c(n2C(C)=O)C(OC(C)=O)=NCC1	Autofluor 339 2.3 (not shown: Spn DPM-DC inh)
Cc1ccc2cc(CCNC(=O)C(C)(C)C)c(=O)[nH]c2c1	none
COc1ccc2c(c1OC)C(=O)NC(C)=C(C(=O)OC(C)(C)C)C2O (configuration not stated)	none
Cc1nc2oc3c(NCc4ccccn4)ncnc3c2c2c1COC(C)(C)C2	Spn DPM-DC inh active
CCCCC(=O)Nc1nn(CCC)c2nc3ccccc3cc12	none
Cc1nonc1NC(=O)CSc1ccc(-c2ccccc2)nn1	Spn PMK inh 27
O=C(CSc1ncnc2c1cnn2-c1ccccc1)Nc1ccc2c(c1)OCO2	Spn DPM-DC inh active
O=C(COc1ccccc1)NCc1nnc(SCC(=O)Nc2nccs2)n1-c1ccccc1	none
CCN(CC)CCCN1C(=O)C(=O)/C(=C(/O)c2ccccc2)C1c1cc(OC)ccc1OC (configuration not stated)	none
Cc1cc(NS(=O)(=O)c2ccc(N)cc2)no1	none
Cc1csc2ncc(C(=O)Nc3ccccc3Cl)c(=O)n12	Autofluor 339 2.01, Spn DPM-DC inh active[fluoresces]
CC(C)OC(=O)c1c2nc3ccccc3nc2n2c1[nH]c(=O)c1ccccc12	Autofluor 339 2.28 (not shown: Spn DPM-DC inh)
CC1(C)Cc2c(C#N)c(N3CCN(C(=O)c4ccco4)CC3)nc(Cc3ccccc3)c2CO1	Autofluor 339 2.2 (not shown: Spn DPM-DC inh)
CCCOc1nc(N)c(C#N)c(-c2ccccc2F)c1C#N	none
COc1cc2c(cc1OC)-c1cc(NC3CC3)nc(=O)n1CC2	none
COCCCNC(=O)c1ccc2nc3ccccc3c(=O)n2c1	Autofluor 339 4.9 (not shown: Spn DPM-DC inh)
O=C(NCc1ccco1)c1cc2nc(-c3cccs3)cc(C(F)(F)F)n2n1	Autofluor 339 2.1 (not shown: Spn DPM-DC inh)
Cc1nc(N2CCN(C(=O)c3ccc(Cl)cc3)CC2)c(C#N)c2c1COC(C)(C)C2	Autofluor 339 2.3 (not shown: Spn DPM-DC inh)
CCOC(=O)c1cc(-c2ccco2)nc2c1c(C)nn2-c1ccccc1	Autofluor 339 2.5
Cc1ccc(Cl)cc1N1CCN(C(=O)C2CCN(S(=O)(=O)c3c(C)nn(C)c3C)CC2)CC1	none
CC1(C)C(c2ccc(Cl)cc2)=[N+]([O-])C2(CCCC/C2=N\O)N1O (configuration not stated)	none
O=C(COc1ccc(Cl)cc1)Nc1ccccc1N1CCOCC1	none
CCCCn1nc(C(=O)O)ccc1=O	none
Cc1cccn2cc(-c3ccc(S(=O)(=O)N4CCOCC4)cc3)nc12	Autofluor 339 2.2 (not shown: Spn DPM-DC inh)
c1cncc(C2Nc3ccccc3-c3nc4ccccc4n32)c1 (configuration not stated)	none
O=C(Cn1ncn2c(cc3ccccc32)c1=O)NCCC1=CCCCC1	none
COc1ccccc1CNc1ccc(N2CCOCC2)c(C(=O)O)c1	Autofluor 339 2.2
O=C(NC1CCCCC1)N(CCN1CCOCC1)Cc1cc2cc3c(cc2[nH]c1=O)OCCO3	Autofluor 339 4.4 (not shown: Spn DPM-DC inh)
